# Measured values taken from the supplement of paper PMC9433436.
# ± gives the standard deviation of the averaged measurements. The full ranking holds about 4,100 sequences; the median of “relative kcat/Km (krel) vs genomic leader AAAGAU” is about 1.7, and the highest 2% start at about 6.5. This is one part of a sample in which the highest values are shown more often than they occur.
# Molecular target: T1, E. coli RNase P holoenzyme (M1 P RNA + rnpA protein) (UniProt P0A7Y8)
# T1 sequence: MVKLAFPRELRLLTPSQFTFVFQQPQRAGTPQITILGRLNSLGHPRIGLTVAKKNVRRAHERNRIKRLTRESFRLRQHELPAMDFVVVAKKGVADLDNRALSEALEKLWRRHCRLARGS
# Assay: relative kcat/Km (krel) vs genomic leader AAAGAU (relative (reference leader = 1)); higher = faster RNase P cleavage
# Protocol: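 HTS-Kin: a pool of ptRNA-Met (21C construct) with all 4096 combinations of 5' leader nucleotides N(-6) to N(-1) was processed in vitro by E. coli RNase P (P RNA + rnpA/C5 protein) under multiple-turnover conditions at 37 C, pH 8, 17.5 mM MgCl2. Residual substrate was Illumina-sequenced at several fractions reacted, and relative kcat/Km (krel) was computed by internal competition kinetics, calibrated to the genomic leader (AAAGAU = 1). The listed hexamer is the varied N(-6)..N(-1) leader (DNA letters), and it sits between a fixed 5' stem-loop flank (GCAUGCACGAAAGUGCGUGCUAUGAA) and the mature tRNA-Met starting GGCUACGUAGCUCAGUUGG. Two technical replicates are averaged.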
# [1] = fraction of substrate reacted: ~9-10% (9.79% repeat 1, 9.1% repeat 2)
# [2] = fraction of substrate reacted: ~13-16% (15.68% repeat 1, 13.17% repeat 2)
# [3] = fraction of substrate reacted: ~26-29% (28.66% repeat 1, 26.4% repeat 2)
Sequence,relative kcat/Km [1],relative kcat/Km [2],relative kcat/Km [3]
AGTTCA,2.22 ± 0.21,2.82 ± 0.86,4.24 ± 1.9
AATTTG,–,–,0.989 ± 0.62
CACGCA,2.14 ± 0.48,3.31 ± 1.5,4.91 ± 1.6
AAATAT,1.72 ± 0.35,3.11 ± 0.79,4.74 ± 2.4
AACCCG,–,–,0.785 ± 0.38
TACCAC,3.48 ± 1.4,4.03 ± 1.6,6.63 ± 2.9
AGAACC,1.66 ± 1.1,1.82 ± 0.43,1.82 ± 0.17
AACGAC,3.67 ± 0.53,4.57 ± 1.6,5.98 ± 2.1
CACTAC,4.63 ± 0.25,6.82 ± 2.5,8.23 ± 3.5
CTCCGG,1.38 ± 0.85,0.916 ± 0.46,1.27 ± 0.5
TGCCAC,2.55 ± 1.6,3.121 ± 0.026,4.36 ± 1.6
AATTAT,3.11 ± 0.81,4.75 ± 0.82,5.76 ± 2.3
CACTAG,2.94 ± 2.4,3.2 ± 0.63,5.04 ± 0.72
TGCTTC,2.79 ± 0.96,2.83 ± 0.76,3.73 ± 1.2
CTCGCG,2.22 ± 1.4,1.19 ± 1.2,3.19 ± 1
ACCGGC,1.08 ± 0.83,–,–
ACCGGT,–,–,1.78 ± 1.1
TGGAGT,–,–,1.17 ± 1.1
GACGAC,3.35 ± 0.49,5.87 ± 1.6,7.89 ± 2.8
TACAGA,4.52 ± 2,5.66 ± 0.35,8.3 ± 3
GACATT,3.42 ± 0.26,4.33 ± 1.3,6.4 ± 3.1
GCCAGA,2.6 ± 2,2.26 ± 0.32,5.56 ± 1.6
CCCGAT,2.59 ± 0.49,2.76 ± 1.2,3.21 ± 0.9
TCCAAT,3.48 ± 2.1,4.14 ± 0.76,6.63 ± 2.2
GGCGCC,2.72 ± 2.1,2.21 ± 0.42,3.06 ± 0.78
AGTAAG,–,1.26 ± 0.66,3.3 ± 0.62
AACGCC,1.93 ± 0.48,3.24 ± 1.4,4.53 ± 1.3

Sequence,relative kcat/Km [1],relative kcat/Km [2],relative kcat/Km [3]
ACACCT,2.6 ± 1.3,1.66 ± 0.33,2.53 ± 1.6
GCTCGG,0.809 ± 0.37,0.268 ± 0.21,0.748 ± 0.15
ATCCCA,2.69 ± 1.7,2.52 ± 0.24,3.52 ± 0.92
CCATAG,–,0.327 ± 0.075,1.95 ± 0.2
TTTGCT,0.76 ± 0.28,0.721 ± 0.56,0.983 ± 0.097
CACGGA,–,–,0.766 ± 0.63
AGTGAA,2.54 ± 0.25,2.23 ± 0.96,3.35 ± 1.5
ACTGGA,0.346 ± 0.015,–,–
CTCCGC,3.56 ± 0.068,4.98 ± 1.7,6.8 ± 2.7
ACCTGC,3.58 ± 3.5,3.61 ± 2.3,5.37 ± 2.5
GTCCGC,3.94 ± 0.68,5.24 ± 1.4,8 ± 3.3
TAATCT,1.87 ± 1.1,3.08 ± 0.23,4.22 ± 1.6
ACCAAT,2.48 ± 0.88,2.51 ± 0.89,3.51 ± 0.8
AGAAAA,3.05 ± 0.94,2.65 ± 0.37,3.92 ± 1.1
TTCTCG,2.16 ± 1.3,2.86 ± 0.45,4.91 ± 1.5
TTCACC,3.91 ± 1.2,5.63 ± 0.6,8.13 ± 3
CCCTGT,–,–,1.59 ± 0.87
GTTTAG,–,1.86 ± 0.39,3.84 ± 1.2
TTCGAT,1.69 ± 0.22,2.71 ± 1.2,4.44 ± 2
ATCCAG,1.67 ± 0.93,1.77 ± 0.18,3.83 ± 0.61
ATCTCG,2.52 ± 2,2.14 ± 0.37,3.55 ± 1.2
GCGGCA,–,0.64 ± 0.26,–
TGCTGT,–,0.877 ± 0.71,1.11 ± 1.1
GAGCAA,1.98 ± 0.29,2.27 ± 0.026,2.57 ± 0.78
GTATAA,3.41 ± 1.2,4.18 ± 0.35,5.6 ± 2
ACCTAC,3.44 ± 1.2,4.53 ± 0.77,5.77 ± 2.1
